# According to PubChem BioAssay (Tox21):
# Unmarked numbers belong to inactive results. Records with an inconclusive call do not appear. A call without a number means that no potency is given here. Activity calls are given as the source filed them. The call rests on the fitted dose curve.
# Experiments:
# [1] = molecular target: Acetylcholinesterase (Homo sapiens) (UniProt P22303); assay: Acetylcholinesterase (AChE) small molecule antagonists: enzyme-based qHTS assay (AID 1347397); conditions: Potency: AChE enzyme activity inhibition; outcome: AChE enzyme activity inhibition; series mostly up to 115 µM; further: nearly all actives have a fitted effect of over 55% in size; further: potency means the concentration at half of the fitted maximal effect
# Acetylcholinesterase (Homo sapiens), sequence (P22303 whole entry, looked up): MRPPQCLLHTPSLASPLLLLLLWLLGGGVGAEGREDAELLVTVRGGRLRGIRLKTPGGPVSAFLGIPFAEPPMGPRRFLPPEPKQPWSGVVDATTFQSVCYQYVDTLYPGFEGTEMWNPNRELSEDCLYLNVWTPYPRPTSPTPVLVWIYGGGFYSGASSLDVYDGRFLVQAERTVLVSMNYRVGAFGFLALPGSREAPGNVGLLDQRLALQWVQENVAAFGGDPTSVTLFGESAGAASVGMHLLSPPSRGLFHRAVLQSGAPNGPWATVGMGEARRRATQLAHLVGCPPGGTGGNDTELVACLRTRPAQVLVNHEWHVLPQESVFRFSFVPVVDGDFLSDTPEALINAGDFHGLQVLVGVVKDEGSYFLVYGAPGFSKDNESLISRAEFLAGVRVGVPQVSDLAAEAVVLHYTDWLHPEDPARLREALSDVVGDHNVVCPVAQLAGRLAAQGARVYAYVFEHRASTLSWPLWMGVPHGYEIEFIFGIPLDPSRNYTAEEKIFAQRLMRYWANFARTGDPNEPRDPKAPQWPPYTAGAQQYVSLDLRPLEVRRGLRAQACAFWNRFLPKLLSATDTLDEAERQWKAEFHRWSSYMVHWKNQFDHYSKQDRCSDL
# Summary of the method: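 Recombinant human AChE, dispensed at 50 mU/mL, was preincubated with Tox21 10K compounds or DMSO vehicle for 30 min at room temperature. DTNB plus acetylthiocholine was then added, and thiocholine was measured colorimetrically after a further 10 min.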
# [2] = molecular target: Acetylcholinesterase (Homo sapiens) (UniProt P22303); assay: Acetylcholinesterase (AChE) small molecule antagonists: fluorescence cell-based qHTS assay (AID 1347398); conditions: SH-SY5Y cells; Potency: AChE activity; outcome: AChE activity; series mostly up to 115 µM; further: nearly all actives have a fitted effect of over 50% in size; further: potency means the concentration at half of the fitted maximal effect
# Summary of the method: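 Human SH-SY5Y cells were plated overnight at 37 C, exposed to compound for 30 min at 37 C, 5% CO2, then given acetylthiocholine plus Thiolite Green for 40 min at room temperature; thiocholine fluorescence (Ex/Em 490/520 nm) reports endogenous AChE activity.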
# [3] = molecular target: Acetylcholinesterase (Homo sapiens) (UniProt P22303); assay: Acetylcholinesterase (AChE) small molecule antagonists: enzyme-based qHTS assay with human liver microsomes (AID 1347399); conditions: Potency: qHTS inhibition; outcome: qHTS inhibition; series mostly up to 115 µM; further: nearly all actives have a fitted effect of over 60% in size
# Summary of the method: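 Recombinant human AChE (50 mU/mL in the enzyme mix) and human liver microsomes (0.25 mg/mL final) were preincubated with compound and NADPH (0.25 mg/mL final) for 30 min at 37 C. Acetylthiocholine/DTNB was then added; thiocholine was read colorimetrically after 10 min at room temperature.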
smiles,measurement,setting,value
CCO[Si](CCCSSSSCCC[Si](OCC)(OCC)OCC)(OCC)OCC,Potency,[1],inactive
same,Potency,[2],inactive
same,Potency,[3],inactive
O=C1c2ccccc2C(=O)c2cc(Cl)ccc21,"activity change, negative = inhibition",[1],-1.23% [at 10.5 µM]
same,"activity change, negative = inhibition",[2],0% [at 10.5 µM]
same,"activity change, negative = inhibition",[3],0.0166% [at 10.5 µM]
Clc1nnc(Cl)c2ccccc12,Potency,[1],inactive
same,Potency,[2],inactive
same,Potency,[3],inactive
[O-][n+]1cccc(/C(Cl)=N/OC[C@@H](O)CN2CCCCC2)c1,Potency,[1],inactive
same,Potency,[2],inactive
same,Potency,[3],inactive
CCCCCCCCCCCC(=O)NCCCN(C)C,Potency,[1],inactive
same,Potency,[2],31.7 µM (active)
same,Potency,[3],inactive
CC(=O)Nc1ccc(S(N)(=O)=O)cc1,Potency,[1],inactive
same,Potency,[2],inactive
same,Potency,[3],inactive
N=C(N)c1ccc(OCCCOc2ccc(C(=N)N)cc2)cc1,Potency,[1],inactive
same,Potency,[2],inactive
same,Potency,[3],inactive
CCCCCCCCCCCC[N+](C)(C)CCCCCCCCCCCC,Potency,[1],28.3 µM (active)
same,Potency,[2],63.3 µM (active)
same,Potency,[3],inactive
Cc1cc(=O)oc2cc(O[C@@H]3SC[C@@H](O)[C@H](O)[C@H]3O)ccc12,Potency,[1],inactive
same,Potency,[2],inactive
same,Potency,[3],inactive
CCc1ccc(C)nc1,Potency,[1],inactive
same,Potency,[2],inactive
same,Potency,[3],inactive
CN[C@H]1CC[C@@H](c2ccc(Cl)c(Cl)c2)c2ccc(S(N)(=O)=O)cc21,Potency,[1],inactive
same,Potency,[2],35.6 µM (active)
same,Potency,[3],inactive
CCC(Cl)C(Cl)C(Cl)CC(Cl)C(Cl)C(C)Cl (centres undefined),Potency,[1],inactive
same,Potency,[2],inactive
same,Potency,[3],inactive
CC(C(=O)O)c1ccc(C(=O)c2ccccc2)s1 (centres undefined),Potency,[1],inactive
same,Potency,[2],inactive
same,Potency,[3],inactive
COC(=O)CCC(=O)O,Potency,[1],inactive
same,Potency,[2],inactive
same,Potency,[3],inactive
Nc1ccc(NC(=O)c2ccc(N)cc2)cc1,Potency,[1],inactive
same,Potency,[2],inactive
same,Potency,[3],inactive
O=[N+]([O-])c1cc(Cl)c(Cl)c(Cl)c1Cl,Potency,[1],inactive
same,Potency,[2],inactive
same,Potency,[3],inactive
Cc1oncc1C(=O)Nc1ccc(C(F)(F)F)cc1,Potency,[1],inactive
same,Potency,[2],inactive
same,Potency,[3],inactive
CCNS(=O)(=O)c1ccc(C)cc1,Potency,[1],inactive
same,Potency,[2],inactive
same,Potency,[3],inactive
O=C(c1ccccc1)C1CCC1,Potency,[1],inactive
same,Potency,[2],inactive
same,Potency,[3],inactive
Nc1ccc(S(=O)(=O)Nc2ccccc2)cc1,Potency,[1],inactive
same,Potency,[2],inactive
same,Potency,[3],inactive
CN(C)CCOCCN(C)CCO,Potency,[1],inactive
same,Potency,[2],inactive
Cc1c(C)c([N+](=O)[O-])c(C(C)(C)C)c([N+](=O)[O-])c1C,Potency,[1],inactive
same,Potency,[2],inactive
same,Potency,[3],inactive
CCC(CN)=C(c1ccccc1)c1ccccc1,Potency,[1],inactive
same,Potency,[2],inactive
same,Potency,[3],inactive
CCN1CCCC1CNC(=O)c1cc(S(=O)(=O)CC)c(N)cc1OC (centres undefined),Potency,[1],15.5 µM (active)
same,Potency,[2],13.8 µM (active)
CS(=O)(=O)c1ccc([C@@H](C[C@H]2CCC(=O)C2)C(=O)Nc2cnccn2)cc1Cl,Potency,[1],inactive
same,Potency,[2],inactive
same,Potency,[3],inactive
CC1CCN(CCCC(=O)c2ccc(F)cc2)CC1,Potency,[1],inactive
same,Potency,[2],inactive
same,Potency,[3],inactive
Cc1cc2c(cc1C(F)(F)F)N(C(=O)Nc1ccc(Oc3cccnc3C)nc1)CC2,Potency,[1],inactive
same,Potency,[2],inactive
same,Potency,[3],inactive
COc1cccc2c1C(=O)c1c(O)c3c(c(O)c1C2=O)C[C@@](O)(C(=O)CO)C[C@@H]3O[C@H]1C[C@H](N)[C@H](O[C@@H]2CCCCO2)[C@H](C)O1,Potency,[1],inactive
same,Potency,[2],inactive
same,Potency,[3],inactive
CCCCCCCCCCCCCCCCCCNC(=O)OC1CCN(C(=O)OC[C@H](COC(=O)N(Cc2cccc[n+]2CC)C(=O)c2ccccc2OC)OC)CC1,Potency,[1],30.9 µM (active)
same,Potency,[2],inactive
same,Potency,[3],inactive
C#CC(O)CCCCC (centres undefined),Potency,[1],inactive
same,Potency,[2],inactive
same,Potency,[3],inactive
CCN(CC)CC,Potency,[1],inactive
same,Potency,[2],inactive
same,Potency,[3],inactive
CC1C2CC(CC2C2CCCC(O)C2)C1(C)C (centres undefined),Potency,[1],inactive
same,Potency,[2],inactive
same,Potency,[3],inactive
Cc1ccco1,Potency,[1],inactive
same,Potency,[2],inactive
same,Potency,[3],inactive
COc1ccc2cccc(CCNC(C)=O)c2c1,Potency,[1],inactive
same,Potency,[2],inactive
same,Potency,[3],inactive
O=c1cc(CO)occ1O,Potency,[1],inactive
same,Potency,[2],inactive
same,Potency,[3],inactive
CC1=NS(=O)(=O)c2cc(Cl)ccc2N1,Potency,[1],inactive
same,Potency,[2],inactive
same,Potency,[3],inactive
CCCOC(=O)c1ccc(O)cc1,Potency,[1],inactive
same,Potency,[2],inactive
same,Potency,[3],inactive
CC(C)=CCC/C(C)=C/CC/C(C)=C/CCC(=O)OC/C=C(\C)CCC=C(C)C,Potency,[1],inactive
same,Potency,[2],inactive
same,Potency,[3],inactive
CCCCCCCCCCCCCCCCCC[N+](C)(C)Cc1ccccc1,Potency,[1],28.5 µM (active)
same,Potency,[2],71.7 µM (active)
same,Potency,[3],inactive
CSc1nc(NC2CC2)nc(NC(C)(C)C)n1,Potency,[1],inactive
same,Potency,[2],inactive
same,Potency,[3],inactive
CCNC(=O)NCCCOc1cccc(CN2CCCCC2)c1,Potency,[1],inactive
same,Potency,[2],inactive
same,Potency,[3],inactive
O=c1[nH]cnc2ccccc12,Potency,[1],inactive
same,Potency,[2],inactive
same,Potency,[3],inactive
